In the supplement of paper PMC10849652:
Of roughly 7,900 targets only a part is listed; those with a hit were picked by preference. About 0.6% of all pairs of compound and target were hits.

What was measured:
Assay in all cases: log2 fold change, soluble protein after heating vs DMSO (PISA); higher = thermal stabilisation; K562 cells, 10 uM, 30 min; active = over 0.2 and 3.5 SD of the protein, either way, in both replicates (recomputed)
[1] = compound: CC1=C(C=C(C=C1)NC(=O)C2=CC(=CC=C2)C(C)(C)C#N)NC3=CC4=C(C=C3)N=CN(C4=O)C
Method in brief: (§1)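 K562 cells at 2×10^6 cells/mL were treated with 10 μM compound for 30 min. Aliquots were heated for 3 min across 48°C-58°C, pooled, and extracted in PBS with 0.5% NP-40 at 4°C; soluble protein was the supernatant after 21,000xg for 90 min. Soluble protein was quantified by TMTpro 16plex LC-MS/MS with channel sums equalised, and reported as log2 fold change in thermal stability against DMSO controls, with values from duplicates.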

[2] = compound: CC1=C(C=C(C=C1)NC(=O)C2=CC(=CC=C2)N(C)C)NC(=O)C3=CC=C(C=C3)O
Method in brief: as §1

[3] = compound: CC1=CC=C(C=C1)SC2=C3C=C(SC3=CN=C2)C(=O)N
Method in brief: as §1

[4] = compound: CC1=NC(=CC=C1)C2=C(N=C(N2)C(C)(C)C)C3=CC4=NC=CN=C4C=C3
Method in brief: as §1

Nexturastat A = compound: CCCCN(Cc1ccc(C(=O)NO)cc1)C(=O)Nc1ccccc1 [Nexturastat A]
Method in brief: as §1

vemurafenib = compound: CCCS(=O)(=O)Nc1ccc(F)c(C(=O)c2c[nH]c3ncc(-c4ccc(Cl)cc4)cc23)c1F [vemurafenib]
Method in brief: as §1

[5] = compound: CCCS(=O)(=O)Nc1ccc(F)c(C(=O)c2c[nH]c3ncc(Cl)cc23)c1F
Method in brief: as §1

[6] = compound: CCCc1cc(C)[nH]c(=O)c1CNC(=O)c1cc(-c2ccnc(N3CCN(C)CC3)c2)cc2c1cnn2C(C)C
Method in brief: as §1

givinostat = compound: CCN(CC)Cc1ccc2cc(COC(=O)Nc3ccc(C(=O)NO)cc3)ccc2c1 [givinostat]
Method in brief: as §1

barasertib = compound: CCN(CCCOc1ccc2c(Nc3cc(CC(=O)Nc4cccc(F)c4)[nH]n3)ncnc2c1)CCOP(=O)(O)O [barasertib]
Method in brief: as §1

Measured: log2 fold change

SKP1 (UniProt P63208)
Chain of UniProt P63208 (P63208 whole entry, looked up): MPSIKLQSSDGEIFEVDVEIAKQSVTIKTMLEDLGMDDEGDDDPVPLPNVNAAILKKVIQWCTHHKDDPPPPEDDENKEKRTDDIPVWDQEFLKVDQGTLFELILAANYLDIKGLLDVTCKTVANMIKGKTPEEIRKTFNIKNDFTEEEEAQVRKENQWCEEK
inactive: [1] 0.095 | [2] 0.048 | [3] 0.094 | [4] 0.017 | Nexturastat A -0.052 | vemurafenib -0.036 | [5] 0.008 | [6] -0.032 | givinostat -0.05 | barasertib -0.021

RPS9 (UniProt P46781)
inactive: [1] 0.039 | [2] 0 | [3] -0.073 | [4] -0.016 | Nexturastat A 0.104 | vemurafenib -0.107 | [5] -0.066 | [6] 0.087 | givinostat 0.038 | barasertib -0.114

RCOR3 isoform 3 (UniProt Q9P2K3)
inactive: [1] -0.12 | [2] -0.046 | [3] 0.051 | [4] 0.012 | vemurafenib 0.025 | [5] 0.031 | [6] -0.022 | givinostat 0.075 | barasertib 0.098

RPAIN isoform 8 (UniProt Q86UA6)
inactive: [1] 0.009 | [2] 0.038 | [3] -0.098 | [4] 0.136 | Nexturastat A -0.017 | vemurafenib -0.062 | [5] 0.042 | barasertib 0.029

RECQL (UniProt P46063)
Chain of UniProt P46063 (P46063 whole entry, looked up): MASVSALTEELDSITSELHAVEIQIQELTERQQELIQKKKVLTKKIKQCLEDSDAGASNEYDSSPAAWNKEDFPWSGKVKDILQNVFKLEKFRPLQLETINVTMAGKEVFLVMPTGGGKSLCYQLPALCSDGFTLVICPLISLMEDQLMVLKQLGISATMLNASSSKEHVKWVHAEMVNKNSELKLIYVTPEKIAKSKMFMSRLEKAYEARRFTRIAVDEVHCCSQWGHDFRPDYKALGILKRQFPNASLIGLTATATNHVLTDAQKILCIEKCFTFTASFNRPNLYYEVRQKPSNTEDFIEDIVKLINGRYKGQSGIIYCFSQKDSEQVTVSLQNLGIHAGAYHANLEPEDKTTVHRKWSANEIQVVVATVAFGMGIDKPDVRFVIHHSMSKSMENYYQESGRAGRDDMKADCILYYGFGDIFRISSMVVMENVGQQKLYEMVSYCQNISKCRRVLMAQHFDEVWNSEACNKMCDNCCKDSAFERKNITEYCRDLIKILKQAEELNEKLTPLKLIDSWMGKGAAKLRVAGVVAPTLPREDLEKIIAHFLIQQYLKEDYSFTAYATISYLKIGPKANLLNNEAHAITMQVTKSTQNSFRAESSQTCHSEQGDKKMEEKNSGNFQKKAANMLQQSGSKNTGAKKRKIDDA
inactive: [1] 0.028 | [2] -0.012 | [3] 0.011 | [4] 0.039 | Nexturastat A -0.002 | vemurafenib -0.009 | [5] 0.063 | [6] -0.007 | givinostat 0.038 | barasertib -0.002

RBM33 (UniProt Q96EV2)
inactive: [1] -0.024 | [2] -0.001 | [3] -0.014 | [4] 0.014 | Nexturastat A 0.021 | vemurafenib -0.019 | [5] 0.022 | [6] 0.022 | givinostat 0.077 | barasertib 0.037

RAD50, A0A494C0Y7
inactive: [1] -0.005 | [2] -0.03 | [3] -0.063 | [4] -0.041 | vemurafenib 0.045 | [5] 0 | [6] -0.244 | barasertib -0.171

RSRC1 (UniProt Q96IZ7)
inactive: [1] 0.041 | [2] 0.013 | [3] 0.006 | [4] 0.056 | Nexturastat A 0.02 | vemurafenib -0.046 | [5] 0.004 | [6] -0.026 | givinostat 0.019 | barasertib -0.031

RPA3 (UniProt P35244)
active: vemurafenib 0.298
inactive: [1] 0.076 | [2] -0.059 | [3] 0.111 | [4] 0.014 | Nexturastat A 0.091 | [5] 0.053 | [6] -0.044 | givinostat -0.109 | barasertib 0.066

RRS1 (UniProt Q15050)
inactive: [1] 0.024 | [2] 0.021 | [3] -0.043 | [4] -0.163 | Nexturastat A 0.31 | vemurafenib -0.174 | [5] -0.03 | [6] 0.104 | givinostat 0.093 | barasertib -0.101

RCN3 (UniProt Q96D15)
Chain of UniProt Q96D15 (Q96D15 whole entry, looked up): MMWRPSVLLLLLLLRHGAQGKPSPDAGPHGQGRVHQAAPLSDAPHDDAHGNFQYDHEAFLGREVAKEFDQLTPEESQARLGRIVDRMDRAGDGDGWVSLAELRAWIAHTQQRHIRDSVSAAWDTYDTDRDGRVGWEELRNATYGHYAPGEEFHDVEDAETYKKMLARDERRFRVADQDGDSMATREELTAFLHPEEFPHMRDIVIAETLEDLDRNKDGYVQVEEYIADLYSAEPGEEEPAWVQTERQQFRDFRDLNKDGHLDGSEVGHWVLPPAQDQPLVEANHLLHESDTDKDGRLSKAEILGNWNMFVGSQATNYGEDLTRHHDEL
inactive: [1] -0.055 | [2] 0.029 | [3] -0.028 | [4] -0.073 | Nexturastat A 0.077 | vemurafenib -0.003 | [5] -0.053 | [6] -0.145 | givinostat -0.023 | barasertib -0.011

RAB33B (UniProt Q9H082)
inactive: [1] -0.028 | [2] -0.026 | [3] -0.028 | [4] -0.071 | Nexturastat A -0.004 | vemurafenib -0.083 | [5] -0.038 | [6] -0.065 | givinostat -0.012 | barasertib 0.031

SFXN5 (UniProt Q8TD22)
Chain of UniProt Q8TD22 (Q8TD22 whole entry, looked up): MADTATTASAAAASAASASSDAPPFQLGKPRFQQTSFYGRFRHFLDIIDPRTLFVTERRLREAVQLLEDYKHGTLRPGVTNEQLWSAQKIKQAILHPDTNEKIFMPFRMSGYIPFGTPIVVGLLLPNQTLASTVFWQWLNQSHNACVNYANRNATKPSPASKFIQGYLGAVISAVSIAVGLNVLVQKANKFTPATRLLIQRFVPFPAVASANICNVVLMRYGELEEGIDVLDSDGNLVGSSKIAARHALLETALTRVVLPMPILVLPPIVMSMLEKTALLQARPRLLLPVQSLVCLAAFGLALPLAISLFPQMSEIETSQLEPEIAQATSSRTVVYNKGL
inactive: [1] -0.013 | [2] 0 | [3] 0.049 | [4] 0.024 | Nexturastat A -0.026 | vemurafenib 0.135 | [5] 0.012 | [6] 0.012 | givinostat 0.124 | barasertib 0.057

SERPINA7 (UniProt P05543)
inactive: [1] -0.121 | [2] 0.496 | [3] 0.067 | [4] -0.021 | Nexturastat A 0.086 | vemurafenib -0.06 | [5] -0.271 | [6] -0.349 | givinostat -0.043 | barasertib -0.127

RAP2C (UniProt Q9Y3L5)
Chain of UniProt Q9Y3L5 (Q9Y3L5 whole entry, looked up): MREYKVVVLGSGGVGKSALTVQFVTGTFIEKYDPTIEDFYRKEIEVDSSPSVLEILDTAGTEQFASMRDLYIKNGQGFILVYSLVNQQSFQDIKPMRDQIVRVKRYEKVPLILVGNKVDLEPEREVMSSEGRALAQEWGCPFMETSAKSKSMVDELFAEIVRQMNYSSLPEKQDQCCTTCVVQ
inactive: [1] -0.064 | [2] 0.052 | [3] -0.03 | Nexturastat A 0 | vemurafenib 0.066 | [5] -0.13 | [6] -0.052 | givinostat -0.044 | barasertib -0.031

RNASEH2A (UniProt O75792)
inactive: [1] -0.023 | [2] -0.018 | [3] 0.022 | [4] 0.046 | Nexturastat A 0.142 | vemurafenib -0.102 | [5] -0.024 | [6] -0.063 | givinostat 0.046 | barasertib 0.039

SDHAF2 (UniProt Q9NX18)
inactive: [1] -0.047 | [2] 0.026 | [3] 0.079 | [4] 0.019 | Nexturastat A 0.076 | vemurafenib 0.028 | [5] -0.024 | [6] -0.06 | givinostat 0.036 | barasertib 0.005

RBM48 isoform 2 (UniProt Q5RL73)
Chain of UniProt Q5RL73 (Q5RL73 whole entry, looked up): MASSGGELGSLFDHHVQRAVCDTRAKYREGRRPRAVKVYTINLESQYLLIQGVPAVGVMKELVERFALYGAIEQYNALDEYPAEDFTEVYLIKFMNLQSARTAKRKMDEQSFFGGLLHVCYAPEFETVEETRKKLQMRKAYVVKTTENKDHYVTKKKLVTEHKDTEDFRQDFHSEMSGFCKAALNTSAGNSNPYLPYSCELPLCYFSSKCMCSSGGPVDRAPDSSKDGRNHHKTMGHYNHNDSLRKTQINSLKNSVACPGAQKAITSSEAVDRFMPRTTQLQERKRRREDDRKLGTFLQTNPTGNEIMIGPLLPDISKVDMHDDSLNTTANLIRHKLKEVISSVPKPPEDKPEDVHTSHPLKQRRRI
active: [1] -0.708
inactive: [2] -0.13 | [3] -0.009 | [4] -0.007 | Nexturastat A 0.04 | [5] -0.011 | givinostat -0.03 | barasertib -0.069

RBM6 (UniProt P78332)
inactive: [1] -0.009 | [3] -0.056 | [4] 0.092 | [5] 0.031 | [6] -0.079

SEPTIN5 (UniProt G3XAH0)
inactive: [1] -0.002 | [2] -0.046 | [3] 0.04 | vemurafenib 0.058 | [5] 0.023 | [6] -0.009 | givinostat 0.014 | barasertib 0.002
active: Nexturastat A -0.255

RNF41 (UniProt Q9H4P4)
inactive: barasertib -0.15

S100A10 (UniProt P60903)
Chain of UniProt P60903 (P60903 whole entry, looked up): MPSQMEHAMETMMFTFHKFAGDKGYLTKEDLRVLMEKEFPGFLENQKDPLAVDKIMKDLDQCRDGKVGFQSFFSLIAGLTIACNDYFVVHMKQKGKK
inactive: [1] 0.128 | [3] 0.181 | [5] -0.086 | barasertib 0.113

RRP36 (UniProt Q96EU6)
inactive: [1] 0.001 | [2] -0.168 | [3] -0.045 | Nexturastat A 0.24 | vemurafenib -0.117 | [5] 0.002 | [6] 0.136 | givinostat 0 | barasertib -0.218

RMDN2 isoform 2 (UniProt Q96LZ7)
inactive: [2] -0.022 | [4] -0.127 | vemurafenib 0.217 | [6] -0.196

SCLT1 (UniProt Q96NL6)
Chain of UniProt Q96NL6 (Q96NL6 whole entry, looked up): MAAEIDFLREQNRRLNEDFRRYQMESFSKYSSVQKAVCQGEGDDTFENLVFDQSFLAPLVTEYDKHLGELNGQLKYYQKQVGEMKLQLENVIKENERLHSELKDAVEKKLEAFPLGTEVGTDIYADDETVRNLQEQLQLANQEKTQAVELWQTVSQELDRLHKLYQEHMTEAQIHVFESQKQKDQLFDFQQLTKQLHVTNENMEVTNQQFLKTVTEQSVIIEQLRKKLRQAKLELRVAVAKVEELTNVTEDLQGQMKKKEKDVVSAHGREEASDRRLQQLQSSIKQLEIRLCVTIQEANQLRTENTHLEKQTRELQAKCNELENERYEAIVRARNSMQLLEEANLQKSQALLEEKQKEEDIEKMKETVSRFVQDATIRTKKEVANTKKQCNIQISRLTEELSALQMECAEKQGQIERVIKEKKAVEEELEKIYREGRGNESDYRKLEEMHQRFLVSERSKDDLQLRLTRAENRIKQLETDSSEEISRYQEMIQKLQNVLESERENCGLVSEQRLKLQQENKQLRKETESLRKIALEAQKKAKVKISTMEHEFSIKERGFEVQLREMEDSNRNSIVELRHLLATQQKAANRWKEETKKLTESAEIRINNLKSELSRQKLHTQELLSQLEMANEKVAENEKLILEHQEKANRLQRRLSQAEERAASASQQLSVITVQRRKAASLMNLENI
inactive: [1] -0.057 | [4] -0.161 | vemurafenib 0.045 | [6] 0.01 | barasertib 0.049

SDCBP isoform 2 (UniProt O00560)
inactive: [1] 0.06 | [2] -0.058 | [3] 0.004 | Nexturastat A 0.149 | [5] 0.076 | [6] -0.048 | givinostat -0.008 | barasertib 0.046

SDC3 (UniProt O75056)
Chain of UniProt O75056 (O75056 whole entry, looked up): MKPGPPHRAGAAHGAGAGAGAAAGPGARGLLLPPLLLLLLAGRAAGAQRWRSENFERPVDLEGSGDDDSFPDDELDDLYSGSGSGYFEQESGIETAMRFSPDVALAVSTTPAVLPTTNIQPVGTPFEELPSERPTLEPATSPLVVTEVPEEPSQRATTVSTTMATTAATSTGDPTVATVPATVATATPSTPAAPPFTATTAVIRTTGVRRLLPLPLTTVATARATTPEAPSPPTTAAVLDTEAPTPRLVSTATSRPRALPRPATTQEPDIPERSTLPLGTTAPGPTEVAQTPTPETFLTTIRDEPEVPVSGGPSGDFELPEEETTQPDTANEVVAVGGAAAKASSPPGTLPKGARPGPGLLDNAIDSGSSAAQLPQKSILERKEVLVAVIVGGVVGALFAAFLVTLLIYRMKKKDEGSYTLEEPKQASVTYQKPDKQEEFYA
inactive: [1] 0.091 | Nexturastat A 0.016 | vemurafenib 0.073

RPS6KA5 (UniProt O75582)
inactive: [2] -0.039 | [3] 0.029 | [4] -0.017 | Nexturastat A 0.013 | [5] 0.121 | [6] 0.237 | givinostat 0.025

SLC12A5 (UniProt Q9H2X9)
Chain of UniProt Q9H2X9 (Q9H2X9 whole entry, looked up): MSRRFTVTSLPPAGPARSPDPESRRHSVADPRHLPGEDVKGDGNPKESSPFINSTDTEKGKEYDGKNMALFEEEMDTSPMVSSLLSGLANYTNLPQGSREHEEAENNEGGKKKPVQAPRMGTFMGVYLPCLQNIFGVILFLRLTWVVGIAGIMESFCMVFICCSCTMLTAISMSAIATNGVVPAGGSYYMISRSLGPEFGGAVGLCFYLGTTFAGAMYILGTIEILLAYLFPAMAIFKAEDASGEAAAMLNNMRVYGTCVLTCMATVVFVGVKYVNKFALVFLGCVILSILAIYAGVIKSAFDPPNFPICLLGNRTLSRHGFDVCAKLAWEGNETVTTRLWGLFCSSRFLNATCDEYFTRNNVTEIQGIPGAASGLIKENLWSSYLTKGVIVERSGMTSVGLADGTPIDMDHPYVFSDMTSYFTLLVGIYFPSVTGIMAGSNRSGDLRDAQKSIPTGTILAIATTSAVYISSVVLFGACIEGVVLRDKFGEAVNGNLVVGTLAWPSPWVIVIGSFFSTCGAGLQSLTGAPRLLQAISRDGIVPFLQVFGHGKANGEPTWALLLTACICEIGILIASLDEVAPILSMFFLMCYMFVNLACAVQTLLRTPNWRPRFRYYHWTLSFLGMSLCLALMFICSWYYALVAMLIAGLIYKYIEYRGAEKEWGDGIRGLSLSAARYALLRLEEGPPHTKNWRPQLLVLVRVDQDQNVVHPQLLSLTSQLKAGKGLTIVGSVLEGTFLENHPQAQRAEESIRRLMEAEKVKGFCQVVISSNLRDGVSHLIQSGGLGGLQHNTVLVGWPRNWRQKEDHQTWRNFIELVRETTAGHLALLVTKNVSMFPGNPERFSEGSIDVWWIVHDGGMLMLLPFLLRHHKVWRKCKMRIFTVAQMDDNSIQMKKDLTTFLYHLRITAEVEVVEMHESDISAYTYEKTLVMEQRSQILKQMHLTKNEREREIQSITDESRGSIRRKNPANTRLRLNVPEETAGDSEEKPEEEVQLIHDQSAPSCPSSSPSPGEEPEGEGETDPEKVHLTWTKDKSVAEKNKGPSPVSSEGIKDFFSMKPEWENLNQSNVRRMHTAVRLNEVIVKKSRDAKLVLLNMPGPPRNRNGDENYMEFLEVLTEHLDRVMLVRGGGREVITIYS
inactive: [1] 0.074 | [3] 0.108 | [4] 0.198 | Nexturastat A 0.001 | vemurafenib -0.105 | [5] 0.081 | [6] -0.018 | givinostat 0.016 | barasertib -0.004

RPS3 (UniProt E9PJN9)
inactive: [2] 0.125

RBMY1E (UniProt A6NEQ0)
inactive: [2] 0.009 | [3] 0.183 | [4] 0.075 | [5] 0.082 | [6] -0.023 | givinostat 0.059 | barasertib 0.135

SCAMP2 (UniProt O15127)
Chain of UniProt O15127 (O15127 whole entry, looked up): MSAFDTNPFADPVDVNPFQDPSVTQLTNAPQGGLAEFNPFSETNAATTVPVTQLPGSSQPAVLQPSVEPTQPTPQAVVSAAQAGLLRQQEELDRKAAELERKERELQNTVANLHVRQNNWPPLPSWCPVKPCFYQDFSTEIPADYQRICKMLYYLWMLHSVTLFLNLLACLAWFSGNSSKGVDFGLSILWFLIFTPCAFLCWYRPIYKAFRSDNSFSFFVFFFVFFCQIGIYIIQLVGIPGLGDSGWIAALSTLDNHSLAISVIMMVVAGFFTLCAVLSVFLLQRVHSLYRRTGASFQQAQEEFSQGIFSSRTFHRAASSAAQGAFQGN
inactive: [1] -0.032 | [2] -0.032 | [3] 0.046 | Nexturastat A -0.061 | vemurafenib 0.081 | [5] 0.043 | [6] 0.013 | givinostat -0.085 | barasertib -0.029

RAPGEF4 (UniProt Q8WZA2)
inactive: [1] -0.046 | [4] -0.235 | Nexturastat A 0.245 | vemurafenib -0.267 | [6] -0.203 | givinostat 0.248 | barasertib 0.041

SDHAF4 (UniProt Q5VUM1)
Chain of UniProt Q5VUM1 (Q5VUM1 whole entry, looked up): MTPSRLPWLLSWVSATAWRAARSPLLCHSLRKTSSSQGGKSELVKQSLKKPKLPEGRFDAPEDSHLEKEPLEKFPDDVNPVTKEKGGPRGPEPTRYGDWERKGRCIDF
active: givinostat 0.368
inactive: [1] -0.066 | [3] 0.053 | [4] 0.022 | Nexturastat A -0.039 | [5] -0.065 | [6] -0.035 | barasertib -0.018

RALGPS2 (UniProt Q86X27)
inactive: [4] -0.234 | vemurafenib 0.023 | [6] -0.128 | givinostat -0.147 | barasertib -0.116
active: Nexturastat A 1.06

ROMO1 (UniProt P60602)
Chain of UniProt P60602 (P60602 whole entry, looked up): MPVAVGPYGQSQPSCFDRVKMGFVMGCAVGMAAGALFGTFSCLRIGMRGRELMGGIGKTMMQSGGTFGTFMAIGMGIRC
inactive: [1] 0.087 | [2] -0.011 | [3] 0.005 | Nexturastat A -0.066 | [5] -0.017 | [6] -0.082 | givinostat -0.027 | barasertib -0.036

RPS19 (UniProt M0R2L9)
inactive: [3] -0.169 | [5] -0.98 | [6] 0.113

RNF185 (UniProt Q96GF1)
inactive: [2] -0.055 | [3] -0.074 | vemurafenib 0.009 | [5] 0.1 | [6] -0.081 | givinostat -0.013 | barasertib 0.055
